What all share (assay): Primary qHTS to identify gynecologic anti-cancer compounds using libraries of approved drugs and bioactive compounds (AID 1345084); further: nearly all actives have a fitted effect of over 55% in size
One test has as its system CASKI. The following applies: Gynecologic cancer cell panel viability, ATPlite luminescence, 48 h; series mostly up to 57.5 µM. An outline of the steps:
(§1)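 Cell viability after 48 h drug treatment, ATPlite luminescence readout; five doses.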
Background: In ATP-based viability assays light output follows the ATP content of the culture.

In the next test the test system is Es-2. The conditions noted are these: Gynecologic cancer cell panel viability, ATPlite luminescence, 48 h; series mostly up to 57.5 µM. In a few lines:
as §1

A further test relates to HeLa. The conditions noted are these: Gynecologic cancer cell panel viability, ATPlite luminescence, 48 h; series mostly up to 57.5 µM. In a few lines: as §1
A further test deals with Hek293T. The following applies: Gynecologic cancer cell panel viability, ATPlite luminescence, 48 h, control line for the selectivity index; series mostly up to 57.5 µM. In a few lines: as §1
For another test, the system named is JEG-3. The conditions noted are these: Gynecologic cancer cell panel viability, ATPlite luminescence, 48 h; series mostly up to 57.5 µM. In a few lines: as §1
A further test relates to OV90. The following applies: Gynecologic cancer cell panel viability, ATPlite luminescence, 48 h; series mostly up to 57.5 µM. An outline of the steps: as §1
The subject of another test is PA-1. The following applies: Gynecologic cancer cell panel viability, ATPlite luminescence, 48 h; series mostly up to 57.5 µM. In a few lines:
as §1

For another test, the system named is SKOV3. The following applies: Gynecologic cancer cell panel viability, ATPlite luminescence, 48 h; series mostly up to 57.5 µM. An outline of the steps: as §1
In a further test the test system is Tov-21-G. The following applies: Gynecologic cancer cell panel viability, ATPlite luminescence, 48 h; series mostly up to 57.5 µM. In a few lines: as §1
For a further test, the system named is Tov112D. The conditions noted are these: Gynecologic cancer cell panel viability, ATPlite luminescence, 48 h; series mostly up to 57.5 µM. In a few lines:
as §1

Here are results for 22 compounds from PubChem BioAssay (NCATS).

Each structure is given as a SMILES string. Records with an inconclusive call do not appear. Values without a mark were called inactive. Activity calls are given as the source filed them. The call rests on the fitted dose curve; in most records, active means well fitted cell-killing curve with a large enough effect; inconclusive means small, poorly fitted or top-dose-only effect, or effect the other way; inactive means flat fitted curve, though single readings scatter.
Potency means the concentration at half of the fitted maximal effect.

`O=C(O)C(=O)Nc1cccc(-c2nn[nH]n2)c1`: the Potency entry in the test with CASKI, in the test with Es-2, in the test on HeLa, in the test with Hek293T, with JEG-3 and in the test with OV90 was “inactive” throughout. For the same compound, the Potency result in the test with PA-1, in the test on SKOV3, in the test on Tov-21-G and in the test on Tov112D was “inactive” throughout.
Consider `CC(C)(C)CC(=O)OCC(=O)[C@@]1(O)CC[C@H]2[C@@H]3CCC4=CC(=O)C=C[C@]4(C)[C@H]3[C@@H](O)C[C@@]21C`, for which the Potency entry with CASKI, in the test on Es-2, in the test on HeLa, with Hek293T, in the test with JEG-3 and with OV90 was “inactive” throughout. The Potency result in the test on PA-1, with SKOV3, in the test on Tov-21-G and in the test with Tov112D was “inactive” each time.
Turning to `c1ccc2c(c1)CCc1ccccc1N2`, the Potency entry in the test with CASKI, in the test on Es-2, with HeLa, in the test on Hek293T, in the test with JEG-3 and in the test with OV90 was “inactive” in each case. In addition, the Potency entry with PA-1, with Tov-21-G and with Tov112D was “inactive” in each case. The Potency in the test on SKOV3 is 22.4 µM (active).
Consider `Cc1ccc(C(=O)C(=O)O)cc1C`, for which the Potency result with CASKI, in the test on Es-2, with HeLa, with Hek293T, in the test with JEG-3 and in the test on OV90 was “inactive” throughout. Moreover, the Potency result with PA-1, with SKOV3, in the test with Tov-21-G and in the test with Tov112D was “inactive” in each case.
`C/C(=C1\CCOC(=O)S1)N(C=O)Cc1cnc(C)nc1N`: the Potency result in the test with CASKI, in the test with Es-2, in the test on HeLa, with Hek293T, with JEG-3 and in the test on OV90 was “inactive” throughout. In addition, the Potency result in the test on PA-1, with SKOV3, in the test with Tov-21-G and with Tov112D was “inactive” each time.
For `Cc1oc(=O)oc1COC(=O)[C@@H]1N2C(=O)[C@@H](NC(=O)[C@H](N)c3ccccc3)[C@H]2SC1(C)C`, the Potency entry in the test with CASKI, with Es-2, with HeLa, with Hek293T, in the test with JEG-3 and in the test on OV90 was “inactive” each time. The Potency entry in the test with PA-1, with SKOV3, with Tov-21-G and in the test with Tov112D was “inactive” in each case.
Consider `COc1ccc2c(c1)c(CC(=O)OC/C=C(\C)CC/C=C(\C)CCC=C(C)C)c(C)n2C(=O)c1ccc(Cl)cc1`, for which the Potency result in the test on CASKI, with Es-2, in the test with HeLa, in the test with Hek293T, in the test with JEG-3 and in the test with OV90 was “inactive” each time. Further, the Potency result in the test on PA-1, with SKOV3, in the test with Tov-21-G and in the test on Tov112D was “inactive” each time.
For `Cc1sccc1Br`, the Potency entry with CASKI, in the test on Es-2, in the test with HeLa, in the test on Hek293T, in the test with JEG-3 and in the test with OV90 was “inactive” throughout. Besides, the Potency entry with PA-1, in the test on SKOV3, in the test with Tov-21-G and in the test with Tov112D was “inactive” throughout.
As for `Cc1ccccc1N1CCN(CCc2nnc3n2CCCC3)CC1`, the Potency result with CASKI, in the test with Es-2, in the test with HeLa, with Hek293T, in the test with JEG-3 and in the test on OV90 was “inactive” in each case. Also, the Potency entry in the test with PA-1, with SKOV3, in the test with Tov-21-G and with Tov112D was “inactive” throughout.
In the case of `COCCc1ccc(OCC2CO2)cc1` (stereo not given), the Potency result in the test with CASKI, with Es-2, in the test with HeLa, with Hek293T, with JEG-3 and with OV90 was “inactive” in each case. Moreover, the Potency result with PA-1, with SKOV3, in the test with Tov-21-G and in the test with Tov112D was “inactive” each time.
Turning to `COC(=O)c1cc(S(N)(=O)=O)ccc1OC`, the Potency entry in the test with CASKI, with Es-2, in the test on HeLa, in the test on Hek293T, in the test on JEG-3 and in the test with OV90 was “inactive” throughout. Also, the Potency entry in the test with PA-1, in the test with SKOV3, in the test on Tov-21-G and with Tov112D was “inactive” each time.
With `Clc1ccc2c(c1)Nc1ccccc1S2`, the Potency result in the test on CASKI, with Es-2, in the test on HeLa, with Hek293T, in the test on JEG-3 and in the test with OV90 was “inactive” in each case. Moreover, the Potency result in the test with PA-1, with SKOV3, with Tov-21-G and in the test on Tov112D was “inactive” in each case.
As to `CCC(=O)O[C@]1(C(=O)COC)[C@@H](C)C[C@H]2[C@@H]3CCC4=CC(=O)C=C[C@]4(C)C3(F)[C@@H](O)C[C@@]21C` (stereo not given in full), the Potency entry in the test with CASKI, with Es-2, with HeLa, in the test on Hek293T, with JEG-3 and in the test with OV90 was “inactive” in each case. Moreover, the Potency entry in the test on PA-1, in the test on SKOV3, in the test on Tov-21-G and with Tov112D was “inactive” throughout.
Turning to `CC(C)(C)c1nnc(NS(=O)(=O)c2ccccc2)s1`, the Potency entry in the test with CASKI, with Es-2, in the test on HeLa, in the test with Hek293T, in the test with JEG-3 and in the test with OV90 was “inactive” throughout. The Potency entry in the test with PA-1, in the test on SKOV3, in the test on Tov-21-G and with Tov112D was “inactive” each time.
As to `COc1cc(C(=O)NC2CCCNC2)cc(OC)c1OC` (stereo not given), the Potency result in the test on CASKI, in the test on Es-2, in the test with HeLa, in the test with Hek293T, with JEG-3 and with OV90 was “inactive” throughout. Besides, the Potency entry with PA-1, in the test with SKOV3, with Tov-21-G and with Tov112D was “inactive” each time.
Regarding `Cc1cccc(OCC(O)CNC(C)(C)C)c1C` (stereo not given), the Potency result with CASKI, with Es-2, in the test on HeLa, in the test on Hek293T, in the test on JEG-3 and in the test on OV90 was “inactive” in each case. Besides, the Potency result in the test with PA-1, in the test on SKOV3, in the test on Tov-21-G and in the test with Tov112D was “inactive” throughout.
For `Fc1ccc(C(c2ccc(F)cc2)N2CCNCC2)cc1`, the Potency result with CASKI, with Es-2, in the test with HeLa, in the test with Hek293T, with JEG-3 and in the test with OV90 was “inactive” in each case. The Potency result with PA-1, in the test on SKOV3, in the test with Tov-21-G and with Tov112D was “inactive” throughout.
Regarding `CC(=O)O[C@@H]1CC2C3CCc4cc(OC(=O)c5ccccc5)ccc4C3CCC2(C)[C@H]1OC(C)=O` (stereo not given in full), the Potency result in the test on CASKI, in the test with Es-2, in the test on HeLa, in the test on Hek293T, in the test with JEG-3 and in the test on OV90 was “inactive” in each case. The Potency entry in the test on PA-1, in the test with SKOV3, in the test with Tov-21-G and in the test with Tov112D was “inactive” each time.
Consider `CCCCC(CC)CNC(=O)CC(C)OC(=O)CCC(=O)O` (stereo not given), for which the Potency result in the test on CASKI, with Es-2, in the test on HeLa, in the test on Hek293T, in the test with JEG-3 and in the test with OV90 was “inactive” throughout. In addition, the Potency result in the test on PA-1, in the test on SKOV3, in the test with Tov-21-G and in the test with Tov112D was “inactive” in each case.
On to `CC(CC(C#N)(c1ccccc1)C(C)C)N(C)C` (stereo not given), for which the Potency entry in the test on CASKI, in the test on Es-2, with HeLa, in the test on Hek293T, with JEG-3 and in the test with OV90 was “inactive” in each case. The Potency entry in the test with PA-1, in the test on SKOV3, with Tov-21-G and in the test with Tov112D was “inactive” in each case.
Consider `N#Cc1cc(NC(=O)C(=O)O)c(Cl)c(NC(=O)C(=O)O)c1`, for which the Potency result in the test on CASKI, in the test on Es-2, in the test on HeLa, in the test on Hek293T, in the test on JEG-3 and in the test with OV90 was “inactive” in each case. The Potency entry with PA-1, in the test with SKOV3, in the test with Tov-21-G and in the test with Tov112D was “inactive” throughout.
Consider `CC(C)OP(=O)(CP(=O)(OC(C)C)OC(C)C)OC(C)C`, for which the Potency entry in the test with CASKI, in the test with Es-2, in the test on HeLa, with Hek293T, in the test with JEG-3 and with OV90 was “inactive” in each case. Also, the Potency result in the test on PA-1, in the test on SKOV3, in the test on Tov-21-G and with Tov112D was “inactive” in each case.
